The record followed here is PubChem BioAssay AID2782 (National Center for Advancing Translational Sciences (NCATS), 2010).

Records with an inconclusive call do not appear. Unmarked numbers belong to inactive results. Active and inactive are the calls of the source. The call rests on the fitted dose curve; in most records, active means well fitted inhibition curve with a large enough effect in the polarisation, with a control signal flat (not every such curve was filed as active); inconclusive means small, poorly fitted or top-dose-only effect, or effect the other way, or a change in a side signal; inactive means no such curve, though single readings can be large or run the other way; the % refers to the polarisation.
On the % scale 0 is the no-effect control and ±100 the full control effect; potency means the concentration at half of the fitted maximal effect.

A short description of the assay: Confirmation of Inhibitors Targeting the Menin-MLL Interaction in MLL Related Leukemias: Competition With Texas Red Labeled MLL-derived Mutant Peptide. As to conditions: fluorescence polarization, Texas Red MLL peptide displacement; series mostly up to 94.6 µM; FP change, negative = inhibition: at the top concentration. In a few lines:
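Hits from the primary screen were retested: compounds were incubated 1 hr at ambient with 200 nM menin, 50 nM Texas Red mutant peptide and 25 nM fluorescein wild-type peptide (Tris pH 7.5, BSA-supplemented buffer), then fluorescence polarization was read.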
(In general: Fluorescence polarisation rises when a labelled molecule tumbles more slowly, as on binding a larger partner.)
Regarding `O=C(C1=C(O)C(=O)N(CCN2CCOCC2)C1c1cccc(Br)c1)c1cccs1` (configuration not stated), the “FP change, negative = inhibition” value was -3.49% [at 288 µM].

With `CN1C[C@@H]2C[C@H]1CN2c1cc2c(cc1F)c(=O)c(C(=O)O)cn2C1CC1`, the “FP change, negative = inhibition” value was -15.4%.

As to `O=[N+]([O-])CC(c1ccccc1)P(=O)(c1ccccc1)c1ccccc1` (configuration not stated), the “FP change, negative = inhibition” value is 24.1%.

For the molecule `CCCc1cc(=O)oc2c3c(c(Cl)cc12)OCN(CCCO)C3`, the “FP change, negative = inhibition” value is -18.2% [at 288 µM].

On to `Cc1nc(N2CCN(C)CC2)c2c3c(sc2n1)CCCC3`, for which the Potency is 126 µM (active).

As to `CCCCn1c(SCC(=O)NCc2ccc(OC)c(C(=O)O)c2)nc2cc(S(N)(=O)=O)ccc21`, the “FP change, negative = inhibition” value is -17.1% [at 288 µM].

As for `CC(=O)O[C@H]1CSC[C@H]1NC(=O)c1ccccc1`, the “FP change, negative = inhibition” value was 7.12%.

For `CC1(C)CN=C(N2CCN(c3ncnc4sc5c(c34)CCCC5)CC2)S1`, the Potency was 14.2 µM (active).

As to `Cc1ccc(NS(=O)(=O)c2csc(C(N)=O)c2)cc1C`, the “FP change, negative = inhibition” value is 4.48% [at 288 µM].

`Cc1cc2[nH]c3c(c[n+](C)c4ccccc34)c2cc1C`: the Potency was 56.4 µM (active).

With `CCOC(=O)c1cnc2ccc(OC)cc2c1Nc1ccc(N2CCN(C)CC2)cc1`, the Potency was 141 µM (active).

Turning to `O=C(NC1CCN(c2ncccn2)CC1)c1c(F)cccc1F`, the “FP change, negative = inhibition” value is -9.09% [at 288 µM].

On to `O=C(CSc1nnc(-c2c[nH]c3ccccc23)o1)c1ccc(-c2ccccc2)cc1`, for which the Potency was 35.5 µM (active).

Turning to `c1cc(CN2CCCNCCNCCCNCC2)ccc1CN1CCCNCCNCCCNCC1`, the Potency was 22.4 µM (active).

As for `CCOc1ccc(NC(=O)c2cccc(OC(=S)N3CCC(C)CC3)c2)cc1`, the “FP change, negative = inhibition” value is 40.8% [at 288 µM].

For `CCCCCC1CCC(C(=O)NCCN2CCOCC2)CC1` (configuration not stated), the “FP change, negative = inhibition” value is 17.5%.

With `COc1ccc(N(C(=O)c2ccncc2)S(=O)(=O)c2ccc(Cl)cc2)cc1`, the “FP change, negative = inhibition” value is 4.85%.
